Data published in PubChem BioAssay (NCATS).
Results filed as inconclusive are left out. A call without a number means that no potency is given here. Active and inactive are the calls of the source. Unless noted, calls come from the whole dose curve; as a rule, active = well fitted curve in the direction sought with a large enough effect; inconclusive = small, poorly fitted or top-dose-only effect, or another doubt; inactive = no such curve, though single readings can be large; an effect the other way counts as inactive or inconclusive.

Experiments:
[1] = target: Peptidyl-prolyl cis-trans isomerase NIMA-interacting 1 (Homo sapiens) (UniProt Q13526); assay: qHTS Validation Assay to Find Inhibitors of Pin1 (AID 504536; active = well fitted inhibition curve with a large enough effect in the polarisation, with a control signal flat, not every such curve was filed as active; the % refers to the polarisation; note: potency is the fitted concentration of half-maximal effect)
In short: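 Fluorescence polarization competition: compounds (titration) displace HiFluor-488-labeled Pin1-1b peptide from Pin1 (0.3 uM final) in pH 7.5 HEPES buffer with DTT, 10 min at room temperature; %Activity normalized to no-enzyme wells, curves fitted.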

[2] = target: Phosphoglycerate kinase, glycosomal (Trypanosoma brucei brucei) (UniProt P07378); assay: qHTS Validation Assay to Find Inhibitors of Phosphoglycerate Kinase (AID 504547)
In short: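 Inhibition of the enzyme is judged by a Kinase-Glo Plus luminescent signal following a one-hour incubation at room temperature. Because 1,3-BPG is unstable, it is made in situ by GAPDH at 100nM final; no-PGK wells define the baseline.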

[3] = target: phosphoglycerate mutase (Leishmania major) (UniProt Q4Q090); assay: qHTS Validation Assay to Find Inhibitors of Phosphoglycerate Mutase (AID 504548); details: Potency: inhibition qHTS; note: series mostly up to about 58 µM
In short: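 Lm PGAM at 1.25 nM final with substrate in 100 mM TEA pH 7.6, 5 mM MgCl2, 0.01% Tween-20; 45 min at room temperature. Kinase-GloPlus added, 10 min, end-point luminescence read.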

[4] = target: Ubiquitin carboxyl-terminal hydrolase 1 (Homo sapiens) (UniProt O94782); assay: Inhibitors of USP1/UAF1: Pilot qHTS (AID 504865); note: nearly all actives have a fitted effect of over 35% in size; note: potency is the fitted concentration of half-maximal effect
In short: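 1nM USP1/UAF1 + cpd, 15 min RT; start w/ Ub-Rho 150nM final; kinetic FL 480/540 nm, 6 reads q60 s. Buffer 50mM HEPES pH 7.8, 0.5mM EDTA, 1mM TCEP, 0.01% Tween-20, 0.1 mg/ml BSA.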

[5] = qHTS for Inhibitors of ATXN expression: Validation of Cytotoxic Assay (AID 588349);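 note: cells exposed to compound for 72 hr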; note: potency is the fitted concentration of half-maximal effect
In short: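 HEK293, compound dose series, 72 hr / 37 degrees C; viability via CellTiter Glo (intracellular ATP).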

[6] = qHTS for Inhibitors of ATXN expression: Validation (AID 588378); note: nearly all actives have a fitted effect of over 75% in size; note: potency is the fitted concentration of half-maximal effect
In short: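 Cells: HEK293-ATXN2-FFLuc, phenol-red free DMEM, 2 h attachment. Compound pin-transfer, 24 h, 37 degrees C, 5% CO2. CellTiter-Fluor 30 min, Ex405/Em525; Bright-Glo 5 min, luminescence 2 s exposure.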

Chain of Phosphoglycerate kinase, glycosomal (Trypanosoma brucei brucei) (P07378 whole entry, looked up): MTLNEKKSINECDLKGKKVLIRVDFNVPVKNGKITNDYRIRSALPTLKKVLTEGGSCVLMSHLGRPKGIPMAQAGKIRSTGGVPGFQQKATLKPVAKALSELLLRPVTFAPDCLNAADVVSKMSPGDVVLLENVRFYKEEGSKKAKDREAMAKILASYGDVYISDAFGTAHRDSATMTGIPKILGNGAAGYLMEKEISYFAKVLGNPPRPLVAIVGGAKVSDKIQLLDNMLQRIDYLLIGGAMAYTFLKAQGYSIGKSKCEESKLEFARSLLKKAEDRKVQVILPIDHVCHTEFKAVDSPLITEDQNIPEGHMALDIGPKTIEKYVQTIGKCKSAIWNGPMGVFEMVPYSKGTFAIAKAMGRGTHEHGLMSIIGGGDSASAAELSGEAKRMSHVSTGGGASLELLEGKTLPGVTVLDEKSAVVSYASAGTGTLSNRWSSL
Chain of Ubiquitin carboxyl-terminal hydrolase 1 (Homo sapiens) (O94782 whole entry, looked up): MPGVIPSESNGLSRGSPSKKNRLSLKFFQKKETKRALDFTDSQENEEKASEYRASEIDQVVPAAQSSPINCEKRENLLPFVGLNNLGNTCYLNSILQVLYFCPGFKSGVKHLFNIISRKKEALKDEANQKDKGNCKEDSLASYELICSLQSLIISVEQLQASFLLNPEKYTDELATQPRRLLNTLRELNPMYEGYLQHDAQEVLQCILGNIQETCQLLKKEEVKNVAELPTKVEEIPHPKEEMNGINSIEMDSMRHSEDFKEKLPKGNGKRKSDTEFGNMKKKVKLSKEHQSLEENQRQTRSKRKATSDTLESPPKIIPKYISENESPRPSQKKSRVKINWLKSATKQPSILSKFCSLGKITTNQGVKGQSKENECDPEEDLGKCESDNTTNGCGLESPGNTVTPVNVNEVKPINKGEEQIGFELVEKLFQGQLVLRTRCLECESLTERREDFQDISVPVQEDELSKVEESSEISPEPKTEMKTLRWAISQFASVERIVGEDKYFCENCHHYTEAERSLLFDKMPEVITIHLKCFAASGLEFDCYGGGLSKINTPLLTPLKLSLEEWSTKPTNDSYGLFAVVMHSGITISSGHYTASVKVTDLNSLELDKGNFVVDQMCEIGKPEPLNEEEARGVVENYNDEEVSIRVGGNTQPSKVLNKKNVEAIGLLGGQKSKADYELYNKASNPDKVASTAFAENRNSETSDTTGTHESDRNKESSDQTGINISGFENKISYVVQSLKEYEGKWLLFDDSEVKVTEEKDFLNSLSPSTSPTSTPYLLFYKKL
Chain of Peptidyl-prolyl cis-trans isomerase NIMA-interacting 1 (Homo sapiens) (Q13526 whole entry, looked up): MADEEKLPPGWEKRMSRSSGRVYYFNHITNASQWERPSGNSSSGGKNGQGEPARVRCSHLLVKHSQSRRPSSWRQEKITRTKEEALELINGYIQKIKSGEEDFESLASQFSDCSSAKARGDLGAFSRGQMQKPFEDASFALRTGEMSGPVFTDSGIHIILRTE
Chain of phosphoglycerate mutase (Leishmania major) (Q4Q090 1-553): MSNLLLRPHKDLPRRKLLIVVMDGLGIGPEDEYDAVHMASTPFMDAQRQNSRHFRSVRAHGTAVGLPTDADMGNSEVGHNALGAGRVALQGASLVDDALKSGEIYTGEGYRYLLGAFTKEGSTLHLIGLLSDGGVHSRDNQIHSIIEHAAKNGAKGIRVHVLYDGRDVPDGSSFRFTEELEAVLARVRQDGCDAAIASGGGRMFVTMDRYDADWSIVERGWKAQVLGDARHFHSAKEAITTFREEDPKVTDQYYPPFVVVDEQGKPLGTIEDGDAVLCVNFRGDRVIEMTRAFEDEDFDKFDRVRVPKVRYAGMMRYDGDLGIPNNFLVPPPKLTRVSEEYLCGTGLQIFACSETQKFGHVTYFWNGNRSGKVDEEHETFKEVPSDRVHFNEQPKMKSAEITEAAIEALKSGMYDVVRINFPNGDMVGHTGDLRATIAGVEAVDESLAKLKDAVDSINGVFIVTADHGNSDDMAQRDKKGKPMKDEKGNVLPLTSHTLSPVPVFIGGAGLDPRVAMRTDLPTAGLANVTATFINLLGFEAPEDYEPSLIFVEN

| Compound | Potency [1] | Potency [2] | Potency [3] | Potency [4] | Potency [5] | Potency [6] |
| --- | --- | --- | --- | --- | --- | --- |
| Nc1nc(SCc2ccc([N+](=O)[O-])cc2)c2ncn([C@@H]3O[C@H](CO)[C@@H](O)[C@H]3O)c2n1 | inactive | inactive | inactive | inactive | inactive | inactive |
| C=CC(C)=C[C@@]1(C)SC(=O)C(C)=C1O | inactive | inactive | inactive | inactive | inactive | inactive |
| NC(=S)c1ccc[n+]([C@@H]2O[C@@H](COP(=O)([O-])OP(=O)(O)OC[C@H]3O[C@@H](n4cnc5c(N)ncnc54)[C@H](OP(=O)(O)O)[C@@H]3O)C(O)C2O)c1 (stereo partly specified) | 19 µM (active) | inactive | inactive | inactive | inactive | inactive |
| CC(N)C(=O)OC(C)(C)Cc1ccc(Cl)cc1 (stereo unspecified) | inactive | inactive | inactive | inactive | inactive | inactive |
| O=C(CCCCCN1CCN(c2ccccc2-c2ccccc2)CC1)NC1CCCc2ccccc21 (stereo unspecified) | inactive | inactive | inactive | inactive | 15.8 µM (active) | 20 µM (active) |
| CNc1ncnc2c1ncn2[C@@H]1O[C@H](CO)[C@@H](O)[C@H]1O | inactive | inactive | inactive | inactive | inactive | inactive |
| CC(=O)SCC[N+](C)(C)C | inactive | inactive | inactive | inactive | inactive | inactive |
| CCCCC#Cc1nc(NC)c2ncn([C@@H]3O[C@H](CO)[C@@H](O)[C@H]3O)c2n1 | inactive | inactive | inactive | inactive | inactive | inactive |
| CCc1c(C(=O)NCCc2ccc(N3CCCCC3)cc2)[nH]c2ccc(Cl)cc12 | inactive | inactive | inactive | inactive | inactive | inactive |
| CC1CN(S(=O)(=O)c2cccc3cnccc23)CCN1 (stereo unspecified) | inactive | inactive | inactive | inactive | inactive | inactive |
| CO/S(=N\S(=O)(=O)c1ccc(Cl)cc1)c1ccc([N+](=O)[O-])cc1 (stereo unspecified) | inactive | inactive | inactive | 31.6 µM (active) | inactive | inactive |
| CN(C)c1nc2c(Br)c(Br)c(Br)c(Br)c2[nH]1 | inactive | inactive | inactive | inactive | inactive | inactive |
| O=C(O)[C@@H]1C[C@H](C(=O)O)N1 | inactive | inactive | inactive | inactive | inactive | inactive |
| N=C(N)SCCc1ccc(CCSC(=N)N)cc1 | inactive | inactive | inactive | inactive | inactive | inactive |
| O=C(c1ccc(Cl)cc1)N1CCN(c2ccc([N+](=O)[O-])c3ncccc23)CC1 | inactive | inactive | inactive | inactive | inactive | inactive |
| CN(C)C(N)=NCCC[C@H](N)C(=O)O | inactive | inactive | inactive | inactive | inactive | inactive |

| Compound | Potency [1] | Potency [2] | Potency [3] | Potency [4] | Potency [5] | Potency [6] |
| --- | --- | --- | --- | --- | --- | --- |
| O=C(O)CCCC[C@@H]1CCSS1 | inactive | inactive | inactive | inactive | inactive | inactive |
| COc1cc(C(O)CO)ccc1OS(=O)(=O)O (stereo unspecified) | inactive | inactive | inactive | inactive | inactive | inactive |
| NCCSSCCN | inactive | inactive | inactive | inactive | inactive | inactive |
| CN1CC(=O)N/C1=N/C(=O)Nc1cccc(Cl)c1 | inactive | inactive | inactive | inactive | inactive | inactive |
| Fc1cccc(/C=N/N=C/c2cccc(F)c2)c1 | inactive | inactive | inactive | inactive | inactive | inactive |
| CC(COc1ccc(/C=C/c2ccccc2)cc1)[N+](C)(C)C (stereo unspecified) | inactive | inactive | inactive | inactive | inactive | inactive |
| NC[C@@H]1O[C@H](C23CC4CC(CC(C4)C2)C3)Cc2c1ccc(O)c2O | inactive | inactive | inactive | inactive | 31.6 µM (active) | 20 µM (active) |
| Cn1c(=O)c2[nH]c(-c3ccccc3)nc2n(C)c1=O | inactive | inactive | inactive | inactive | inactive | inactive |
| OC[C@H]1O[C@@H](n2cnc3c(Nc4ccccc4)ncnc32)[C@H](O)[C@@H]1O | inactive | inactive | inactive | inactive | inactive | inactive |
| Clc1ccc(N2CCN(Cc3cc4ccccn4n3)CC2)cc1 | inactive | inactive | inactive | inactive | inactive | inactive |
| Nc1ncnc2c1ncn2[C@@H]1O[C@H](COP(=O)(O)OP(=O)(O)OP(=O)(O)OP(=O)(O)OC[C@@H]2O[C@H](n3cnc4c(N)ncnc43)[C@@H](O)[C@H]2O)[C@@H](O)[C@H]1O | inactive | inactive | inactive | inactive | inactive | inactive |
| NC(=O)C(=O)O | inactive | inactive | inactive | inactive | inactive | inactive |
| Cc1ccccc1CNc1ncnc2c1ncn2C1OC(CO)C(O)C1O (stereo unspecified) | inactive | inactive | inactive | inactive | inactive | inactive |
| NCCCS(=O)(=O)O | inactive | inactive | inactive | inactive | inactive | inactive |
| O=[N+]([O-])c1ccc(CSc2ncnc3c2ncn3[C@@H]2O[C@H](CO)[C@@H](O)[C@H]2O)cc1 | inactive | inactive | inactive | inactive | inactive | inactive |
